# Many of the other results were omitted from the sample, so hits are more common in it than they were.
# ER stress surv – ER stress cell death inhibition; relative survival (cellular ATP), % at 15 µg/mL (by protocol); CSM14.1 thapsigargin ER stress survival, ATP luminescence; 48,000 tested, 0.33% active;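 active = survival measured by cellular ATP above 50% at 15 µg/ml in the first screen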;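 also: cell death triggered by about 15 µM thapsigargin; ATP read 24 h after thapsigargin was added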
# Hits are given with their value; 0 = inactive.
SMILES,ER stress surv
CCOc1ccc(C(=O)Nc2ccc(Cl)c(-c3nc4ccccc4[nH]3)c2)cc1Cl,65
CC(C)(C)C1=C/C(=C\c2ccccc2)C(C(C)(C)C)=C(O)C1=O,0
Cc1c(NC(=O)c2cc([N+](=O)[O-])ccc2Cl)cccc1-c1nc2ccccc2s1,0
Cc1ccc(C(=O)N2CCN(Cc3ccccc3)CC2)cc1,0
O=C(Nc1ccc(O)c(-c2nc3ccccc3s2)c1)c1cc([N+](=O)[O-])ccc1Cl,59.6
COc1cc(CN2CCN(C(=O)c3ccc(-c4ccccc4)cc3)CC2)cc(OC)c1OC,75.2
Cc1ccccc1C(=O)NNC(=O)c1ccco1,0
O=C1CC(c2ccccc2)CC2=C1C(c1ccc(Br)cc1)Nc1ccccc1N2 (configuration not stated),0
Cn1c(=O)c2[nH]c(N=Nc3c(O)[nH]c(=O)[nH]c3=O)nc2n(C)c1=O,0
COc1ccc(CNc2ccc(C)c(C)c2)c(OC)c1C,0
COc1ccc(C2Nc3ccccc3NC3=C2C(=O)CC(c2ccc(OC)c(OC)c2)C3)cc1 (configuration not stated),0
COC(=O)c1ccc(OCC(O)CN(C)C)cc1 (configuration not stated),0
CC(=O)Nc1ccc(NC(=O)c2ccc(Cl)c(Cl)c2)cc1,0
CCOc1ccccc1CN(CCc1ccc2c(c1)OCO2)Cc1cc(OC)ccc1OC,0
Cc1cccc(C)c1-n1c(C)cc(/C=N/NC(=O)c2ccncc2)c1C,0
O=C(c1ccc([N+](=O)[O-])cc1)N1CCN(Cc2ccccn2)CC1,0
CC1(C)CC(=O)c2cnc(NC(=O)/C=C/c3cccc([N+](=O)[O-])c3)nc2C1,0
CCOc1ccc(C2Nc3ccccc3NC3=C2C(=O)CC(c2ccccc2)C3)cc1 (configuration not stated),100
COc1ccc(-c2c(C#N)c(N)nc3c2CC(C)CC3)cc1 (configuration not stated),0
COc1ccc(C2CC(=O)C3=C(C2)Nc2ccccc2NC3c2ccc(O)cc2)cc1 (configuration not stated),0
COc1ccc(C(=O)N2CCN(Cc3ccccc3)CC2)cc1[N+](=O)[O-],0
O=C(CC(c1ccccc1)c1ccccc1)Nc1ccc2ccccc2c1,0
COc1cc2c(cc1NCc1ccc3c(c1)OCO3)oc1ccccc12,0
O=C1CCCC2=C1C(c1ccc(F)cc1)Nc1ccc(C(=O)c3ccccc3)cc1N2 (configuration not stated),0
C/C(=N\Nc1cc(-n2nc(C)cc2C)nc(C)n1)c1ccc(Cl)c(Cl)c1,0
SMILES,ER stress surv
O=C(CCN1C(=O)/C(=C/c2ccccc2)SC1=S)NNC(=O)c1ccccc1Br,0
COc1cccc(CN2CCN(C(=O)c3cccc(F)c3)CC2)c1OC,0
CCc1c(O)nc(SCC(=O)Nc2cccc3ccccc23)[nH]c1=O,0
CC(C)(C)C1CCc2c(sc3ncn(N)c(=N)c23)C1 (configuration not stated),0
O=C1/C(=C/c2ccc(-c3ccc([N+](=O)[O-])cc3)o2)SC(=S)N1Cc1ccco1,56.5
CCN(CC)c1ccc(Nc2nc(-c3sc(N)nc3C)cs2)cc1,72.2
CSc1ccc(C2Nc3ccccc3NC3=C2C(=O)CC(c2ccccc2)C3)cc1 (configuration not stated),91
O=C1CSC(c2ccc([N+](=O)[O-])cc2)N1c1cccc(Cl)c1 (configuration not stated),0
O=C(Nc1ccc2c(c1)oc1ccccc12)c1ccc([N+](=O)[O-])cc1,0
O=C(O)c1cccc(C(=O)c2ccc3c(c2)C(=O)N(c2cccnc2)C3=O)c1,0
CC(=O)c1ccc(NC(=O)c2ccc(-c3cccc(Cl)c3)o2)cc1,0
O=C(c1ccc([N+](=O)[O-])cc1)N1CCN(Cc2cccc(Cl)c2)CC1,0
O=C(NCc1ccncc1)c1cccs1,0
NS(=O)(=O)c1cccc(NC(=O)c2cccs2)c1,0
CCn1c2ccccc2c2cc(CN3CCN(Cc4ccc(OC)c(Br)c4)CC3)ccc21,0
CCN(CC)C1=NS(=O)(=O)c2ccccc21,0
O=C(Nc1ncccn1)c1ccc([N+](=O)[O-])o1,65.0
COc1ccc(C2=N/C(=C/c3ccccc3F)C(=O)N2c2ccccc2)cc1,0
CCCN(CCC)C(=O)c1ccc(Cl)cc1,0
COc1ccc(C2CC(=O)C3=C(C2)Nc2ccccc2NC3c2ccccc2C)cc1OC (configuration not stated),0
O=C1CC(c2ccccc2)CC2=C1C(c1cc(Br)ccc1F)Nc1ccccc1N2 (configuration not stated),79.7
CC(Oc1cccc(Cl)c1)C(=O)Nc1ccccc1C(=O)N1CCCCCC1 (configuration not stated),0
Cc1ccc(C(=O)Nc2ncccn2)o1,0
COc1ccc(CN2CCN(C(=O)c3cccs3)CC2)cc1OC,0
O=C(Nc1ccccc1F)c1ccc(Cl)c([N+](=O)[O-])c1,0
SMILES,ER stress surv
COc1cccc(CNc2ccc3c(c2)ncn3-c2ccccc2)c1OC,89
COc1ccc(OC)c(CN2CCN(C(=O)c3ccc(OC)c(OC)c3)CC2)c1,0
COc1cc2c(cc1OC)C(CC(=O)Nc1ccc(C)cc1C)=NC(C)(C)C2,53
COc1ccc(C2CC(=O)C3=C(C2)Nc2ccccc2NC3c2ccccc2)cc1 (configuration not stated),0
Cc1ccn2c(-c3csc(Nc4cccc(O)c4)n3)c(C)nc2c1,0
O=C(O)C1C2CCC(O2)C1C(=O)N1CCN(C(c2ccccc2)c2ccccc2)CC1 (configuration not stated),0
C=CCSc1nc2sc3c(c2c(=O)n1-c1ccccc1)CCc1ccccc1-3,0
O=C(Nc1cccc(NC(=O)c2cccc3ccccc23)c1)c1ccc(Cl)cc1Cl,0
CC(=O)C1=C(O)C(=O)N(CC2CCCO2)C1c1ccc(O)cc1 (configuration not stated),0
Cc1ccc(C(=O)c2ccc(Br)c([N+](=O)[O-])c2)cc1C,0
O=[N+]([O-])c1cccc(/C=N/Nc2ccc3nnnn3n2)c1,0
CN(c1ccccc1)c1ccc(/C=C2\C(=O)ON=C2c2cccc([N+](=O)[O-])c2)cc1,0
COc1ccc(C(=O)N2CCN(Cc3cc(OC)c(OC)c(OC)c3)CC2)cc1OC,0
O=c1[nH]c(=O)n(-c2ccccc2F)c(O)c1C=NCc1ccccc1F,0
Cc1ccc(-c2nc(O)c(C3=c4cc(C)cc(C)c4=NC3=O)s2)cc1,0
COC(=O)c1ccccc1NC(=O)c1nn(C)cc1[N+](=O)[O-],0
COc1cc2c(cc1NCc1ccncc1)oc1ccccc12,93
O=C1CC(c2ccccc2)CC2=C1C(c1cccnc1)Nc1ccc(C(=O)c3ccccc3)cc1N2 (configuration not stated),102.4
COc1ccccc1CNC(=O)c1ccc(C)cc1,0
COc1cc(OC)c(CNc2ccc(C)c(C)c2)cc1Br,0
Cc1cc(C)c2oc(-c3ccc(C)c(NC(=O)c4cccc(Cl)c4Cl)c3)nc2c1,0
CCOc1ccccc1NC(=O)C(=O)NCCCOC,0
COc1ccc(C2CC(=O)C3=C(C2)Nc2ccccc2NC3c2cccc(C(F)(F)F)c2)cc1OC (configuration not stated),134.6
COCC(=O)Nc1cc(Cl)ccc1C,0
CCc1cc2c(N3CCCCC3)ncnc2s1,0
Cn1c(=O)n(C)c2cc(C3Nc4ccc5ccccc5c4C4=C3C(=O)CC(C)(C)C4)ccc21 (configuration not stated),0
COc1ccccc1CNC(=O)c1ccc(F)cc1,100.5
CCOC(=O)CP(=O)(c1ccccc1)c1ccccc1,0
Cc1ccc(NC(=O)CC(=O)NN)cc1,0
CCN1C(=O)c2cccc3c(NC(=O)c4ccc(C(=O)c5ccccc5)cc4)ccc1c23,0
